Bioassay records deposited in PubChem by National Center for Advancing Translational Sciences (NCATS).
FMDV antiviral – blocks foot and mouth disease virus | AID 1159524 | FMDV antiviral cell-based qHTS | Potency, µM (titrated, usually from 57.9 µM), for the others: at the top dose activity change, negative = inhibition, most hits filed as inhibitors | 410,000 compounds, 1.2% hits; calls by dose curve; tested in HEK293T cells; further: read-out not given here; potency means the concentration at half of the fitted maximal effect; nearly all actives have a fitted effect of over 45% in size
FBPA Giardia inh – Giardia lamblia aldolase inhibition. purified Giardia FBPA. Potency, µM (doses to about 59.6 µM), for the others: top-dose activity, negative = inhibition, most hits filed as inhibitors. 290,000 compounds, 0.71% hits; further: potency means the concentration at half of the fitted maximal effect; nearly all actives have a fitted effect of over 55% in size
Target sequence (A8B2U2 whole entry, looked up): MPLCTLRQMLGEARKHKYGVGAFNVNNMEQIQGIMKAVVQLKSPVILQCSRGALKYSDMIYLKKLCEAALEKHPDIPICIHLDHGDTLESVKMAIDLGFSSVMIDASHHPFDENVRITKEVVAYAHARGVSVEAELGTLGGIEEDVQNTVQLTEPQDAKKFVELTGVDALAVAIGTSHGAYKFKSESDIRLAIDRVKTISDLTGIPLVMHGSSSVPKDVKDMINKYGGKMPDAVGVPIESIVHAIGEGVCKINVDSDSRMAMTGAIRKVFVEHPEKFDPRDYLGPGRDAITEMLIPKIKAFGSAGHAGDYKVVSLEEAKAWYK
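Giardia FBPA (40 nM reagent) was preincubated 10 min at RT with compound (up to 57.5 uM final), then substrate plus GAPDH/TPI/NAD/arsenate coupling system with diaphorase/resazurin was added; resorufin fluorescence (525/598 nm) was read after 20 min.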
HCV inh – inhibitors of hepatitis C virus infection; Potency, µM (top dose mostly 41.8 µM), inactives show at the top dose activity change, negative = inhibition, actives largely listed as inhibitors; AID 651820; Huh7.5.1 HCVcc-Cre infection, luciferase reporter, 44 h; 340,000 compounds, 3.4% hits; further: potency means the concentration at half of the fitted maximal effect
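Whole-lifecycle infectious HCVcc-Cre system; cells 1,000/well, compound then virus (~0.5 moi) added 4 h after plating, 44 h culture. Luciferase read 15 sec following 15 min substrate incubation, room temp.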
HCMV inh – blocks human cytomegalovirus replication | activity change, negative = inhibition, % at 57.5 µM | HFF cells, HCMV-luciferase reporter, 72 h; stronger effect = lower value | 410,000 compounds, 4.5% hits | AID 1259415; in the data active means activity change below about -60%; inconclusive means no clear call, values can overlap the other calls; inactive means above about -39%
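After 16 h attachment at 37C, HFF cells received test compound and HCMV-luciferase (1 PFU/cell); reporter luminescence read 72 h later, data normalized against buffer-only and known inhibitor Salinomycin.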
Marburg entry inh – blocks Marburg virus binding to or entry into cells | Marburg virus pseudotyped entry inhibition, cell reporter | Potency, µM (top dose mostly 37.8 µM), inactives show at the highest dose activity change, negative = inhibition, most hits filed as inhibitors | 300,000 compounds, 1.8% hits; calls by dose curve; tested in HEK293 cells; further: potency means the concentration at half of the fitted maximal effect
LASV entry inh – Lassa virus entry inhibition; 300,000 compounds, 1.2% hits; Lassa virus pseudotype entry inhibition, cell reporter; AID 540256; Potency, µM (highest dose often 37.9 µM), for inactives: at the highest dose activity change, negative = inhibition, most hits filed as inhibitors; calls by dose curve; tested in HEK293 cells; further: potency means the concentration at half of the fitted maximal effect; nearly all actives have a fitted effect of over 50% in size
The depositor's hits bear a star; ! = a repeat was not active; [ ] = remark or other dose. The list is not random: actives were taken first. Their share in the collection is about 8.3%. Unless noted, the call rests on the fitted dose curve; in most records, active means well fitted curve in the direction sought with a large enough effect; inconclusive means small, poorly fitted or top-dose-only effect, or another doubt; inactive means no such curve, though single readings can be large; an effect the other way counts as inactive or inconclusive. On the % scale 0 is the no-effect control and ±100 the full control effect.

Results for O=C(N/N=C/c1ccc(C(F)(F)F)cc1)c1ccc(O)cc1 ?
FMDV antiviral: 6.3%; FBPA Giardia inh: -0.1%; HCV inh: inconclusive; HCMV inh: inconclusive; Marburg entry inh: inconclusive; LASV entry inh: inconclusive

What do the screens show for `Cc1cc(C)c(N(C(=O)Cn2nnc3ccccc32)C(C(=O)NC(C)(C)C)c2ccsc2)c(C)c1` (stereo unspecified)?
FBPA Giardia inh: 11.5%; HCV inh: -7.1%; HCMV inh: -34.2; Marburg entry inh: -15.8%; LASV entry inh: -9.5%

Results for CCCCCCn1c(=O)n2n(c1=O)[C@@H]1CN(S(=O)(=O)c3ccc(C)cc3)C[C@]1(O)[C@@H](OC(=O)NCc1ccccc1F)C2 ?
FMDV antiviral: 0.0%; HCMV inh: 12.6

What do the screens show for `Cc1c(-c2ccc(O)cc2)nn(-c2ccc(O)cc2)c1-c1ccc(OCCN2CCCCC2)cc1`?
FMDV antiviral: 0.0%; FBPA Giardia inh: -1.0%

What do the screens show for `CCN1CCN(C(=O)c2cc(COc3ccc4ncccc4c3)on2)CC1`?
FMDV antiviral: inconclusive; FBPA Giardia inh: -0.3%; HCV inh: 11.2µM*; HCMV inh: -82.2*; Marburg entry inh: -18.9%[46.1 µM]

How did CC(=O)Nc1ccc(S(=O)(=O)Oc2ccc(/C=N/NC(=O)c3ccc(Cl)cc3)cc2)cc1 do in these assays?
FMDV antiviral: inconclusive; FBPA Giardia inh: 3.8%; HCV inh: 3.98µM*; HCMV inh: -4.1; Marburg entry inh: -12.9%; LASV entry inh: -1.0%

What do the screens show for `C=CCN1C(c2ccc(OCC)cc2)=CS/C1=C(\C#N)c1nnc2n1CCCCC2`?
FMDV antiviral: inconclusive; FBPA Giardia inh: -10.3%; HCV inh: inconclusive; HCMV inh: -60.2*; Marburg entry inh: inconclusive; LASV entry inh: inconclusive

How did Cc1cc(C)c2nc(N3CCCC(C(=O)NCc4cccc(Cl)c4)C3)sc2c1 (stereo unspecified) do in these assays?
FMDV antiviral: 2.4%; HCMV inh: 6.9; Marburg entry inh: -27.1%[46.1 µM]

How did CCNc1ncc2ncc(=O)n(CCOC)c2n1 do in these assays?
FMDV antiviral: -11.5%; FBPA Giardia inh: -3.3%

What do the screens show for `CN(C)C1CCc2[nH]c3ccc(NC(=O)c4ccc(F)cc4)cc3c2C1` (stereo unspecified)?
FMDV antiviral: -3.2%; FBPA Giardia inh: -7.3%

How did O=S(=O)(c1cccc2c(Cl)cccc12)N1CCCNCC1 do in these assays?
FMDV antiviral: 0.0%; FBPA Giardia inh: -5.2%; Marburg entry inh: 8.91µM*!; LASV entry inh: -8.9%

How did O=C(/C=C/NNC(=O)c1ccccc1)c1ccc(Br)cc1 do in these assays?
FMDV antiviral: 7.4%; FBPA Giardia inh: -6.8%; HCV inh: 2.24µM*; HCMV inh: 39.2; Marburg entry inh: inconclusive; LASV entry inh: inconclusive

How did CCc1cc2c(nc1CC)CCN(CC/C(C)=N/OC[C@@H](O)[C@@H]1O[C@@H]3OC(C)(C)O[C@@H]3[C@H]1O)C2 do in these assays?
FBPA Giardia inh: -2.2%[12.9 µM]; Marburg entry inh: -6.4%[14.2 µM]

What do the screens show for `COC(=O)C1=C(C)NC(C)=C([N+](=O)[O-])[C@H]1c1ccccc1C(F)(F)F`?
FMDV antiviral: 0.0%; FBPA Giardia inh: -16.4%; Marburg entry inh: -6.4%

How did Cc1ccc(NC(=O)C23CCC(C)(C(=O)[C@H]2Br)C3(C)C)cc1 (stereo partly specified) do in these assays?
FMDV antiviral: -20.8%; FBPA Giardia inh: -6.4%; HCV inh: 5.5%; HCMV inh: -62.0*

What do the screens show for `NC1=C(Cl)C(=O)c2ccccc2C1=O`?
FMDV antiviral: inconclusive; HCV inh: 8.91µM*; HCMV inh: -12.6; Marburg entry inh: inconclusive; LASV entry inh: -10.7%

Results for CCOC(=O)[C@H]1[C@H]2COc3ccc(Cl)cc3[C@@H]2N2C(=O)c3cc(Cl)ccc3NC(=O)[C@@]12C ?
FMDV antiviral: inconclusive; HCV inh: inconclusive; HCMV inh: -26.1

Results for CCOC(=O)c1c(C)n(-c2ccccc2)c2ccc(OC(=O)COc3ccc(Cl)cc3)cc12 ?
FMDV antiviral: -24.9%; HCMV inh: 0.2; LASV entry inh: 11.5%[46.1 µM]

How did COc1ccc(-c2cc(NC=O)c3ncc(-c4cccc(C(=O)NCCN(C)C)c4)n3c2)cn1 do in these assays?
FMDV antiviral: 0.3%; HCMV inh: -62.6*

Results for CS(=O)(=O)CC[C@H](C(=O)n1nnc2ccccc21)N1C(=O)c2ccccc2C1=O ?
Marburg entry inh: -4.8%[46.1 µM]
